For nine compounds, growth results are on record in PubChem BioAssay (NCI).

Some test systems named below: MOLT-4 leukemia; SR leukemia; OVCAR-8 ovarian; OVCAR-5 ovarian; OVCAR-4 ovarian; SK-OV-3 ovarian; IGROV1 ovarian; OVCAR-3 ovarian; HS 578T breast; NCI/ADR-RES ovarian; T-47D breast; MDA-MB-435 melanoma; SW-620 colon; MCF7 breast; HCT-116 colon; HCC-2998 colon; KM12 colon; RPMI-8226 leukemia; BT-549 breast.
Common to all, as to assay: NCI-60 one-dose screen, 48 h (100 = growth as untreated, 0 = no growth, -100 = all killed)
What all share (settings): 10 µM unless noted

Several values for one entry are separate records, joined by “and”; a condition that tells them apart may be missing. Equal entries are not always repeated. This is part of a sample that, as a whole, favours compounds with a hit. Of some 83,000 tested, about 20% had one in any assay.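 Activity criterion: percent growth below 10, measured after cells in 96-well plates were exposed to a single compound concentration for 48 hours.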 Activity calls are given as the source filed them.

For `COCC1OC2OC3C(COC)OC(OC4C(COC)OC(OC5C(COC)OC(OC6C(COC)OC(OC7C(COC)OC(OC8C(COC)OC(OC1C(O)C2O)C(O)C8O)C(O)C7O)C(O)C6O)C(O)C5O)C(O)C4O)C(O)C3O` (stereo unspecified) (tested in a mixture with another compound), the growth in the experiment on MOLT-4 leukemia was 99.6% (inactive); with SR leukemia, 91.3% (inactive); in the experiment with OVCAR-8 ovarian it was 114% (inactive); in the experiment with OVCAR-5 ovarian, 104% (inactive); in the experiment with OVCAR-4 ovarian, 111% (inactive); with SK-OV-3 ovarian, 117% (inactive). The growth with IGROV1 ovarian was 184% (inactive); in the experiment with OVCAR-3 ovarian, 119% (inactive); with HS 578T breast it was 105% (inactive); in the experiment on NCI/ADR-RES ovarian, 127% (inactive); in the experiment with T-47D breast it was 113% (inactive); in the experiment with MDA-MB-435 melanoma it was 117% (inactive). The growth with SW-620 colon was 109% (inactive); in the experiment on MCF7 breast, 101% (inactive); with HCT-116 colon, 120% (inactive); in the experiment on HCC-2998 colon it was 89.4% (inactive); in the experiment with KM12 colon, 109% (inactive).
For `Cc1cc(Br)c([N+](=O)[O-])cc1[N+](=O)[O-]`, the growth in the experiment on SR leukemia is 40.4% (inactive); in the experiment with RPMI-8226 leukemia, 120% (inactive); in the experiment on OVCAR-8 ovarian it was 94.9% (inactive); in the experiment on OVCAR-5 ovarian, 107% (inactive); in the experiment with OVCAR-4 ovarian it was 113% (inactive); in the experiment on SK-OV-3 ovarian, 104% (inactive). In addition, the growth in the experiment with IGROV1 ovarian is 110% (inactive); in the experiment on OVCAR-3 ovarian it was 103% (inactive); in the experiment on HS 578T breast, 105% (inactive); with NCI/ADR-RES ovarian it was 94.4% (inactive); in the experiment with T-47D breast, 85.7% (inactive); in the experiment on BT-549 breast it was 106% (inactive). Also, the growth with MDA-MB-435 melanoma was 96.3% (inactive); in the experiment on MCF7 breast, 91% (inactive); in the experiment on HCT-116 colon it was 20.5% (inactive); with HCC-2998 colon, 111% (inactive); with KM12 colon, 91.8% (inactive).
On to `O=C1C=C(N2CC2)c2ccccc2C1=O`, for which the growth in the experiment on SR leukemia is 0.0144% (active); with RPMI-8226 leukemia it was 40.5% (inactive); in the experiment on OVCAR-8 ovarian, 73.2% (inactive); in the experiment with OVCAR-5 ovarian it was 123% (inactive); with OVCAR-4 ovarian, 96.1% (inactive); in the experiment on SK-OV-3 ovarian it was 76% (inactive). The growth with IGROV1 ovarian is 70.7% (inactive); in the experiment with OVCAR-3 ovarian, 83.3% (inactive); in the experiment on HS 578T breast, 107% (inactive); in the experiment with NCI/ADR-RES ovarian, 62.7% (inactive); in the experiment with T-47D breast, 75.5% (inactive); in the experiment with MDA-MB-435 melanoma, -78.8% (active). Also, the growth in the experiment with SW-620 colon was 68.4% (inactive); in the experiment with MCF7 breast, 41.5% (inactive); with HCT-116 colon, 63.4% (inactive); in the experiment with HCC-2998 colon it was 94% (inactive); in the experiment on KM12 colon, 81.9% (inactive).
For the compound `CCOC(=O)C1C(c2ccco2)C2(C#N)C(=N)OC1(C)C2(C#N)C#N` (stereo unspecified), in the experiment with MCF7 breast, the growth is 45.1% [100 µM] (inactive) and 0.896% [100 µM] (active).
Turning to `Cc1ccccc1-n1c(/C=C\c2ccccn2)nc2ccccc2c1=O`, the growth in the experiment on SR leukemia was -5.07% (active); in the experiment on RPMI-8226 leukemia, 2.88% (active); in the experiment on OVCAR-8 ovarian, 71% (inactive); with OVCAR-5 ovarian, 106% (inactive); in the experiment on OVCAR-4 ovarian, 67.6% (inactive); with SK-OV-3 ovarian it was 86.6% (inactive). For the same compound, the growth in the experiment on IGROV1 ovarian was 67.1% (inactive); in the experiment with OVCAR-3 ovarian, 50.3% (inactive); in the experiment on HS 578T breast it was 44.2% (inactive); with NCI/ADR-RES ovarian it was -19.9% (active); in the experiment on T-47D breast, 49.1% (inactive); with MDA-MB-435 melanoma, 66.5% (inactive). In addition, the growth in the experiment on SW-620 colon was 68.9% (inactive); in the experiment with MCF7 breast, 66.9% (inactive); in the experiment on HCT-116 colon, 44% (inactive); in the experiment on HCC-2998 colon, 38.2% (inactive); in the experiment on KM12 colon, 65.4% (inactive).
For the compound `COc1cc(/C=C\[N+](=O)[O-])ccc1OCc1ccccc1`, the growth in the experiment on SR leukemia is -24.2% (active); in the experiment on RPMI-8226 leukemia, -45.6% (active); in the experiment with OVCAR-8 ovarian, 52.9% (inactive); in the experiment on OVCAR-5 ovarian it was 98.5% (inactive); with OVCAR-4 ovarian it was 85.3% (inactive); in the experiment on SK-OV-3 ovarian, 91.4% (inactive). The growth in the experiment on IGROV1 ovarian was 7.94% (active); in the experiment on OVCAR-3 ovarian it was 19.9% (inactive); in the experiment with NCI/ADR-RES ovarian it was 69.2% (inactive); in the experiment on T-47D breast, 49% (inactive); in the experiment on BT-549 breast it was 37.2% (inactive); in the experiment on MDA-MB-435 melanoma, 20% (inactive). Also, the growth in the experiment on SW-620 colon is 47.4% (inactive); in the experiment with MCF7 breast, 9.62% (active); in the experiment with HCT-116 colon it was 1% (active); with HCC-2998 colon, -70.4% (active); in the experiment on KM12 colon it was 23.6% (inactive).
Consider `O=c1c2ccccc2nc(-c2ccccc2Cl)n1-c1nnc(C(F)(F)F)s1`, for which the growth in the experiment with SR leukemia was -6.69% (active); in the experiment on RPMI-8226 leukemia, 0.839% (active); with OVCAR-8 ovarian, 32.7% (inactive); in the experiment with OVCAR-5 ovarian, 78.2% (inactive); with OVCAR-4 ovarian, 37.5% (inactive); in the experiment with SK-OV-3 ovarian it was 25.7% (inactive). Besides, the growth in the experiment on IGROV1 ovarian is 37.6% (inactive); in the experiment with HS 578T breast, 26.7% (inactive); in the experiment with NCI/ADR-RES ovarian it was 11.6% (inactive); in the experiment on T-47D breast it was 43.5% (inactive); with BT-549 breast it was 22.3% (inactive); in the experiment on MDA-MB-435 melanoma, 57.8% (inactive). In addition, the growth with SW-620 colon is 37.5% (inactive); in the experiment on MCF7 breast, 21.4% (inactive); in the experiment on HCT-116 colon, 16.8% (inactive); in the experiment on HCC-2998 colon it was 17.6% (inactive); in the experiment with KM12 colon it was 29.1% (inactive).
Turning to `COc1cc(C=C2C(=O)NC(=O)NC2=O)ccc1O`, the growth was 93.7% (inactive) with OVCAR-8 ovarian; 92% (inactive) in the experiment with OVCAR-5 ovarian; 101% (inactive) in the experiment with OVCAR-4 ovarian; 107% (inactive) in the experiment on SK-OV-3 ovarian; 105% (inactive) in the experiment on IGROV1 ovarian; 110% (inactive) in the experiment on OVCAR-3 ovarian. Besides, the growth with HS 578T breast was 123% (inactive); in the experiment with NCI/ADR-RES ovarian, 97.5% (inactive); in the experiment with T-47D breast it was 101% (inactive); in the experiment with BT-549 breast, 111% (inactive); with MDA-MB-435 melanoma it was 101% (inactive); with SW-620 colon it was 108% (inactive). Moreover, the growth was 106% (inactive) with MCF7 breast, 102% (inactive) with HCT-116 colon, 96% (inactive) in the experiment on HCC-2998 colon and 104% (inactive) with KM12 colon.
As for `c1ccc2c(c1)sc1ccccc12`, the growth with SR leukemia was 105% (inactive); in the experiment on RPMI-8226 leukemia, 103% (inactive); in the experiment with OVCAR-8 ovarian, 101% (inactive); in the experiment on OVCAR-5 ovarian it was 95.7% (inactive); in the experiment on OVCAR-4 ovarian it was 105% (inactive); with SK-OV-3 ovarian, 104% (inactive). Also, the growth was 98.2% (inactive) in the experiment with IGROV1 ovarian; 116% (inactive) in the experiment on OVCAR-3 ovarian; 104% (inactive) with HS 578T breast; 99.4% (inactive) with NCI/ADR-RES ovarian; 112% (inactive) in the experiment with T-47D breast; 92.8% (inactive) in the experiment with MDA-MB-435 melanoma. The growth in the experiment with SW-620 colon was 106% (inactive); in the experiment with MCF7 breast it was 102% (inactive); with HCT-116 colon, 96.6% (inactive); in the experiment on HCC-2998 colon, 97.3% (inactive); in the experiment on KM12 colon, 103% (inactive).
